Laboratory results taken from paper PMC8384837, “Expanding the binding specificity for RNA recognition by a PUF domain”.

Columns and labels:
Assay in all cases: yeast three-hybrid, YBZ-1, SC-Leu-His + 0.5 mM 3-AT, 4 days
Details in all cases: tags: N-Gal4 AD-HA kept; label: inside an RPR1-promoter hybrid RNA with tandem MS2 sites; ssRNA
[1] = biological target: PUM1 PUF domain R3-GNE (Homo sapiens, UniProt Q14671 828-1176, C935G;R936N;Q939E)
Method in brief: (§1)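 The interaction score is the logarithmic change in variant frequency from input to selection. It uses log2, with a pseudocount of 1 for absent variants, and frequencies came from PCR-amplified, Illumina-sequenced repeat regions. The libraries were Pumilio-1 PUF domains randomized at the three base-contacting residues per repeat, co-expressed with matching RNA elements in strain YBZ-1 (LexA–MS2 coat fusion, HIS3 reporter). Plating lasted four days on SC-Leu (input) or SC-Leu-His + 0.5 mM 3-AT (selection).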

[2] = biological target: PUM1 PUF domain R3-IYS (Homo sapiens, UniProt Q14671 828-1176, C935I;R936Y;Q939S)
Method in brief: as §1

[3] = biological target: PUM1 PUF domain R4-PWT (Homo sapiens, UniProt Q14671 828-1176, N971P;H972W;Q975T)
Method in brief: as §1

[4] = biological target: PUM1 PUF domain R4-SMV (Homo sapiens, UniProt Q14671 828-1176, N971S;H972M;Q975V)
Method in brief: as §1

[5] = biological target: PUM1 PUF domain R7-RRY (Homo sapiens, UniProt Q14671 828-1176, S1079R;N1080R;E1083Y)
Method in brief: as §1

[6] = biological target: PUM1 PUF domain R5-GWW (Homo sapiens, UniProt Q14671 828-1176, C1007G;R1008W;Q1011W)
Method in brief: as §1

[7] = biological target: PUM1 PUF domain R3-TFL (Homo sapiens, UniProt Q14671 828-1176, C935T;R936F;Q939L)
Method in brief: as §1

[8] = biological target: PUM1 PUF domain R3-PWV (Homo sapiens, UniProt Q14671 828-1176, C935P;R936W;Q939V)
Method in brief: as §1

[9] = biological target: PUM1 PUF domain R3-SNP (Homo sapiens, UniProt Q14671 828-1176, C935S;R936N;Q939P)
Method in brief: as §1

[10] = biological target: PUM1 PUF domain R5-SRI (Homo sapiens, UniProt Q14671 828-1176, C1007S;Q1011I)
Method in brief: as §1

[11] = biological target: T1, PUM1 PUF domain R6-SFA (Homo sapiens, UniProt Q14671 828-1176, N1043S;Y1044F;Q1047A)
T1 sequence: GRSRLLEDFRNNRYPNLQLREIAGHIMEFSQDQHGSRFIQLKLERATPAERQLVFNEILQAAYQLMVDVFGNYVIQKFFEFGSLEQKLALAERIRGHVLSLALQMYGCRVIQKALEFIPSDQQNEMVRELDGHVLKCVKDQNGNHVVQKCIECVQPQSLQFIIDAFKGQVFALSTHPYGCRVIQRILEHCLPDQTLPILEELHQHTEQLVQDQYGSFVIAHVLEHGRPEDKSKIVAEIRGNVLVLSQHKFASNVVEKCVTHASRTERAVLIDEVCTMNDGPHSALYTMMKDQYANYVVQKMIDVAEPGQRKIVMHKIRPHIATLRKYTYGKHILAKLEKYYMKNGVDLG
Method in brief: as §1

[12] = biological target: PUM1 PUF domain R3-ARL (Homo sapiens, UniProt Q14671 828-1176, C935A;Q939L)
Method in brief: as §1

[13] = biological target: PUM1 PUF domain R8-CHR (Homo sapiens, UniProt Q14671 828-1176, N1122C;Y1123H;Q1126R)
Method in brief: as §1

PUM1 PUF domain R4-SMV, sequence (Q14671 828-1176 N971S/H972M/Q975V): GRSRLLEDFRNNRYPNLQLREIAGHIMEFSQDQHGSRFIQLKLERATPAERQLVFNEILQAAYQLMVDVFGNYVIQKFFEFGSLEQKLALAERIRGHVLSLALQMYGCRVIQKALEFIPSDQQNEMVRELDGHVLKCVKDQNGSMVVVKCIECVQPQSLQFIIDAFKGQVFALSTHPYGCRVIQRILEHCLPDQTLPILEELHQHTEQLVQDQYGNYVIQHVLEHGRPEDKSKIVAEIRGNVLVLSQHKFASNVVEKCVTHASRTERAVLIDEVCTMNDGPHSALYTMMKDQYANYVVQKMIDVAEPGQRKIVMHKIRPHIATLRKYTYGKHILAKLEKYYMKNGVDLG

## GGCUAGAACUAGUGGAUCCCCCGGCGCCCGGCGGCUCGAGCCCGGGUAAGUGUAAGUAGUCUGCAUGCCGCCGGGCGCCAUGCCUGCAGGUCGACUCUAGAAAACAUG
[1]
  binding signal: 2.22 log2 enrichment (interaction score)
[2]
  binding signal: 4.72 log2 enrichment (interaction score)

## GGCUAGAACUAGUGGAUCCCCCGGCGCCCGGCGGCUCGAGCCCGGGUAAGUGUACAUAGUCUGCAUGCCGCCGGGCGCCAUGCCUGCAGGUCGACUCUAGAAAACAUG
[3]
  binding signal: 5.24 log2 enrichment (interaction score)
[4]
  binding signal: 0.58 log2 enrichment (interaction score)

## GGCUAGAACUAGUGGAUCCCCCGGCGCCCGGCGGCUCGAGCCCGGGUAAGUCUAAAUAGUCUGCAUGCCGCCGGGCGCCAUGCCUGCAGGUCGACUCUAGAAAACAUG
[5]
  binding signal: 3.51 log2 enrichment (interaction score)

## GGCUAGAACUAGUGGAUCCCCCGGCGCCCGGCGGCUCGAGCCCGGGUAAGUGUUAAUAGUCUGCAUGCCGCCGGGCGCCAUGCCUGCAGGUCGACUCUAGAAAACAUG
[6]
  binding signal: 6.66 log2 enrichment (interaction score)

## GGCUAGAACUAGUGGAUCCCCCGGCGCCCGGCGGCUCGAGCCCGGGUAAGUGUAAAUAGUCUGCAUGCCGCCGGGCGCCAUGCCUGCAGGUCGACUCUAGAAAACAUG
[7]
  binding signal: 2.81 log2 enrichment (interaction score)
[8]
  binding signal: 3.63 log2 enrichment (interaction score)
[9]
  binding signal: 2.72 log2 enrichment (interaction score)
[10]
  binding signal: 2.73 log2 enrichment (interaction score)
[11]
  binding signal: 3.38 log2 enrichment (interaction score)
[12]
  binding signal: 3.6 log2 enrichment (interaction score)
[13]
  binding signal: 2.18 log2 enrichment (interaction score)
[4]
  binding signal: 3.8 log2 enrichment (interaction score)
